Activity calls are given as the source filed them. Rule for the calls: active = hit-call score of the fitted dose curve at least 0.9, where 1 is the maximum; inactive = score below 0.9.
Experiments:
Conditions in all cases: mRNA level, 48 h; actives raise or lower the signal
[1] = read-out: ATP-citrate lyase (ACLY), ACLY (gene 47); test: LTEA_HepaRG_ACLY: Life Technologies and Expression Analysis (LTEA) Assay for ATP-citrate lyase (ACLY) using HepaRG (AID 2283466)
Summary of the method: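 HepaRG, 48 h exposure, 8-pt half-log dilutions (top 100 uM), 0.5% DMSO. Readout: ACLY mRNA, TaqMan qRT-PCR, housekeeping-normalized (ACTB/GAPDH/POLR2A). Bidirectional curve fit vs DMSO.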

[2] = read-out: Peroxisomal acyl-coenzyme A oxidase 1 (ACOX1) gene, ACOX1 (gene 51); test: LTEA_HepaRG_ACOX1: Life Technologies and Expression Analysis (LTEA) Assay for Peroxisomal acyl-coenzyme A oxidase 1 (ACOX1) gene using HepaRG (AID 2283467)
Summary of the method: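 Measured by qRT-PCR against three housekeeping genes: ACOX1 transcript change in human HepaRG cells after 48 h dosing. Concentrations ran up to 100 uM in half-log steps. Curves were fitted bidirectionally relative to 0.5% DMSO.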

[3] = read-out: Alkaline Phosphatase, Placental (ALPP) gene, ALPP (gene 250); test: LTEA_HepaRG_ALPP: Life Technologies and Expression Analysis (LTEA) Assay for Alkaline Phosphatase, Placental (ALPP) gene using HepaRG (AID 2283468)
Summary of the method: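 ALPP transcript level, measured by qRT-PCR and normalized to three housekeeping genes (ACTB, GAPDH, POLR2A), after 48 h dosing of differentiated HepaRG in serum-free induction medium. Top concentration 100 uM with half-log dilutions (8 points, 0.5% DMSO, duplicates); bidirectional fitting relative to DMSO.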

[4] = read-out: Bcl-2 (BAD) gene, BAD (gene 572); test: LTEA_HepaRG_BAD: Life Technologies and Expression Analysis (LTEA) Assay for Bcl-2 (BAD) gene using HepaRG (AID 2283469)
Summary of the method: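 BAD transcript change, measured by qRT-PCR against three housekeeping genes and fitted in both directions relative to 0.5% DMSO, after 48 h chemical treatment of human HepaRG liver cells at concentrations up to 100 uM.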

[5] = read-out: Bcl-2 (BAX) gene, BAX (gene 581); test: LTEA_HepaRG_BAX: Life Technologies and Expression Analysis (LTEA) Assay for Bcl-2 (BAX) gene using HepaRG (AID 2283470)
Summary of the method: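 Concentration-response endpoint fitted in both directions relative to 0.5% DMSO vehicle. Human HepaRG cultures receive test chemicals for 48 h at up to 100 uM; BAX mRNA is quantified by qRT-PCR against housekeeping genes.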

[6] = read-out: adenosine kinase (ADK) gene, ADK (gene 132); test: LTEA_HepaRG_ADK: Life Technologies and Expression Analysis (LTEA) Assay for adenosine kinase (ADK) gene using HepaRG (AID 2283471)
Summary of the method: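 Read-out is ADK transcript level measured by qRT-PCR and normalised to three housekeeping genes. Cells are human HepaRG, dosed for 48 h at up to 100 uM in 0.5% DMSO. Gain or loss of signal is fitted against DMSO controls.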

[7] = read-out: Alpha-fetoprotein (AFP) gene, AFP (gene 174); test: LTEA_HepaRG_AFP: Life Technologies and Expression Analysis (LTEA) Assay for Alpha-fetoprotein (AFP) gene using HepaRG (AID 2283472)
Summary of the method: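 After a 48 h plating period, cells are moved to serum-free induction medium and dosed in duplicate (100 uM maximum, half-log dilutions, 0.5% DMSO) for another 48 h. Total RNA goes to TaqMan qRT-PCR; AFP signal is housekeeping-normalized.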

BCL2L11 (gene 10018) = test: LTEA_HepaRG_BCL2L11: Life Technologies and Expression Analysis (LTEA) Assay for Bcl-2 (BCL2L11) gene using HepaRG (AID 2283473)
Summary of the method: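 BCL2L11 transcript levels are measured by Fluidigm qRT-PCR, normalized to three housekeeping genes. HepaRG cultures were plated 48 h, then treated 48 h with test chemical (top 100 uM, half-log, 0.5% DMSO vehicle); curves were fitted bidirectionally against DMSO.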

[8] = read-out: Apolipoprotein A-V (APOA5) gene, APOA5 (gene 116519); test: LTEA_HepaRG_APOA5: Life Technologies and Expression Analysis (LTEA) Assay for Apolipoprotein A-V (APOA5) gene using HepaRG (AID 2283474)
Summary of the method: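 APOA5 transcript levels were quantified by qRT-PCR, normalized to three housekeeping genes, after 48 h chemical treatment of HepaRG cells (8 points, 100 uM maximum, half-log steps, 0.5% DMSO). Curves fitted in both directions against vehicle.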

[9] = read-out: Apoptosis regulator Bcl-2 (Homo sapiens) (UniProt P10415); test: LTEA_HepaRG_BCL2: Life Technologies and Expression Analysis (LTEA) Assay for Bcl-2 gene using HepaRG (AID 2283475);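 note: BCL2 transcript by TaqMan qRT-PCR normalised to ACTB GAPDH and POLR2A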
Summary of the method: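 Expression change of BCL2 mRNA in HepaRG after 48 h dosing, quantified by TaqMan qRT-PCR against three endogenous controls. Concentration-response used eight points up to 100 uM, vehicle 0.5% DMSO.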

Caspase-3 (Homo sapiens) = Caspase-3 (Homo sapiens) (UniProt P42574); test: LTEA_HepaRG_CASP3: Life Technologies and Expression Analysis (LTEA) Assay for cysteine-aspartic acid protease (CASP3) using HepaRG (AID 2283477)
Summary of the method: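 Expression of CASP3 was quantified by TaqMan qRT-PCR against three housekeeping genes (ACTB, GAPDH, POLR2A), bidirectionally versus 0.5% DMSO. HepaRG cultures received compounds in duplicate, top 100 uM with half-log steps, for 48 h in serum-free induction medium.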

[10] = read-out: Cytochrome P450 (CYP24A1), CYP24A1 (gene 1591); test: LTEA_HepaRG_CYP24A1: Life Technologies and Expression Analysis (LTEA) Assay for Cytochrome P450 (CYP24A1) using HepaRG (AID 2283478)
Summary of the method: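 mRNA of CYP24A1 quantified by TaqMan qRT-PCR (ACTB/GAPDH/POLR2A normalization) after 48 h chemical exposure of HepaRG cells, top concentration 100 uM, half-log steps, 0.5% DMSO vehicle, duplicates. Curves fitted bidirectionally against DMSO baseline.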

[11] = read-out: Cytochrome P450 (CYP1A2), CYP1A2 (gene 1544); test: LTEA_HepaRG_CYP1A2: Life Technologies and Expression Analysis (LTEA) Assay for Cytochrome P450 (CYP1A2) using HepaRG (AID 2283479)
Summary of the method: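 CYP1A2 transcript measured by TaqMan qRT-PCR against three housekeeping genes after 48-hour chemical exposure of HepaRG cells. Eight-point half-log series topping at 100 uM in 0.5% DMSO, duplicates; gain or loss fitted relative to vehicle.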

[12] = read-out: cysteine-aspartic acid protease (CASP8), CASP8 (gene 841); test: LTEA_HepaRG_CASP8: Life Technologies and Expression Analysis (LTEA) Assay for cysteine-aspartic acid protease (CASP8) using HepaRG (AID 2283480)
Summary of the method: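 HepaRG, 48 h exposure, duplicate wells; 8 conc, half-log from 100 uM, 0.5% DMSO. Serum-free induction medium. CASP8 mRNA by TaqMan qRT-PCR, norm. ACTB/GAPDH/POLR2A; gain/loss fitted vs DMSO.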

[13] = read-out: Cytochrome P450 (CYP2B6), CYP2B6 (gene 1555); test: LTEA_HepaRG_CYP2B6: Life Technologies and Expression Analysis (LTEA) Assay for Cytochrome P450 (CYP2B6) using HepaRG (AID 2283481)
Summary of the method: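 CYP2B6 transcript level quantified by qRT-PCR against three housekeeping genes, fitted bidirectionally relative to DMSO. HepaRG cultures received chemicals for 48 h, 8-point half-log series from 100 uM in 0.5% DMSO, duplicate wells, serum-free induction medium.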

[14] = read-out: Cytochrome P450 2C19 (Homo sapiens) (UniProt P33261); test: LTEA_HepaRG_CYP2C19: Life Technologies and Expression Analysis (LTEA) Assay for CYP2C19 using HepaRG (AID 2283482)
Summary of the method: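 CYP2C19 transcript levels by qRT-PCR, normalized to three housekeeping genes, in HepaRG cells after 48 h chemical exposure. Eight-point half-log series topping at 100 uM, 0.5% DMSO vehicle. Increases and decreases both fitted against DMSO.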

CYP2C8 (gene 1558) = test: LTEA_HepaRG_CYP2C8: Life Technologies and Expression Analysis (LTEA) Assay for CYP2C8 using HepaRG (AID 2283483)
Summary of the method: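 CYP2C8 mRNA induction or loss, by qRT-PCR normalized to ACTB/GAPDH/POLR2A, is read in HepaRG cells after 48 h treatment. Concentrations run from 100 uM down in half-log dilutions, with 0.5% DMSO as vehicle and baseline.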

CYP2C9 (gene 1559) = test: LTEA_HepaRG_CYP2C9: Life Technologies and Expression Analysis (LTEA) Assay for CYP2C9 using HepaRG (AID 2283484)
Summary of the method: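 Cells plated 48 h, switched to serum-free induction medium, then treated in duplicate for 48 h at eight concentrations (max 100 uM, 0.5% DMSO). RNA then analysed by qRT-PCR for CYP2C9; curves fitted in both directions relative to DMSO.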

CYP2E1 (gene 1571) = test: LTEA_HepaRG_CYP2E1: Life Technologies and Expression Analysis (LTEA) Assay for CYP2E1 using HepaRG (AID 2283485)
Summary of the method: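 Differentiated HepaRG cells were treated in duplicate for 48 h with chemicals in 0.5% DMSO, from 100 uM downward in half-log dilutions. RNA was then analysed by qRT-PCR for CYP2E1 induction or loss.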

[15] = read-out: Bcl-2 (BID) gene, BID (gene 637); test: LTEA_HepaRG_BID: Life Technologies and Expression Analysis (LTEA) Assay for Bcl-2 (BID) gene using HepaRG (AID 2283476)
Summary of the method: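 Gain or loss of BID expression is fitted relative to 0.5% DMSO vehicle. Human HepaRG liver cells received a 48 h chemical exposure over an eight-point concentration range.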

Measured: AC50

Sequence of Caspase-3 (Homo sapiens) (P42574 whole entry, looked up): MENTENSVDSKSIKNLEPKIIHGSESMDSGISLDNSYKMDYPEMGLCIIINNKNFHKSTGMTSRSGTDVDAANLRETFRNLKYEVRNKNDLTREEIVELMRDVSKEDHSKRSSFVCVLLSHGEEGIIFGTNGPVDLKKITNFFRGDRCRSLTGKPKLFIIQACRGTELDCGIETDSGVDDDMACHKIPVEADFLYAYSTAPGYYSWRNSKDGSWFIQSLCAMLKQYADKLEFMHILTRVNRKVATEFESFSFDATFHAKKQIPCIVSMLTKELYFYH
Sequence of Cytochrome P450 2C19 (Homo sapiens) (P33261 whole entry, looked up): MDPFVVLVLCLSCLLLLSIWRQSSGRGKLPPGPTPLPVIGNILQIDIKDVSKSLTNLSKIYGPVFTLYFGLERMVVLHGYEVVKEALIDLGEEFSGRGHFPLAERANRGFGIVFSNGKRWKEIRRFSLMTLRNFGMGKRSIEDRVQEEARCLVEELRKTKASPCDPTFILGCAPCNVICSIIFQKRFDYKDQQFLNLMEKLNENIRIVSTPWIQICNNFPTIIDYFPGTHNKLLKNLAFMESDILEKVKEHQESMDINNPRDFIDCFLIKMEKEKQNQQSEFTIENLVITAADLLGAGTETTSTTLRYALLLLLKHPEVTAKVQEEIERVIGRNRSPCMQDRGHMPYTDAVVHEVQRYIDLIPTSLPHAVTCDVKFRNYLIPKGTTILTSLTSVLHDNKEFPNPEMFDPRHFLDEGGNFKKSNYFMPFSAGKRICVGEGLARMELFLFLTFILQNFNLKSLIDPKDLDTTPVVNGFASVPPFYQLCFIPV
Sequence of Apoptosis regulator Bcl-2 (Homo sapiens) (P10415 whole entry, looked up): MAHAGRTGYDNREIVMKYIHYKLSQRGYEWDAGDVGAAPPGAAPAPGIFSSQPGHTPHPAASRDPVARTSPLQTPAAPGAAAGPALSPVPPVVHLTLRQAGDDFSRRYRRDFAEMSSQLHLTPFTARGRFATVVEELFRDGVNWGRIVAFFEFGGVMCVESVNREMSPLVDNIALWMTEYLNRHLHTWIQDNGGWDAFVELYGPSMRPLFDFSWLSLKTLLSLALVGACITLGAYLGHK

CC1=C(C)S(=O)(=O)CCS1(=O)=O
inactive: [1] | [2] | [3] | [4] | BCL2L11 (gene 10018) | [10] | [12] | CYP2C8 (gene 1558) | CYP2E1 (gene 1571)
active: [5] 50 µM | [6] 0.277 µM | [7] 80.3 µM | [8] 0.187 µM | [9] 88.4 µM | Caspase-3 (Homo sapiens) 69.8 µM | [11] 9.92 µM | [13] 89 µM | [14] 88 µM | CYP2C9 (gene 1559) 87.7 µM

CCCC[C@H]1CN(CC2CCOCC2)C(=O)OC12CCN(C1(C)CCN(C(=O)c3c(C)ncnc3C)CC1)CC2
not listed: [2]
inactive: all other assays above

CO[C@@H]1COCC[C@@H]1N[C@@H]1CC[C@@](C(=O)N2CCc3ncc(C(F)(F)F)cc3C2)(C(C)C)C1
not listed: [9] | [15]
inactive: all other assays above

Source: PubChem BioAssay (EPA / NIEHS)
